High-throughput results (PubChem BioAssay)
Most compounds without a hit are left out; they make up all but 21% or so of the library.
Pf growth 48h – P. falciparum growth inhibition at 48 hours (one generation); P. falciparum luciferase growth in erythrocytes, 48 h; actives 5.9% (n = 310,000); Potency, µM (highest dose often 28.7 µM), actives largely listed as inhibitors
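Luciferase-expressing parasites in RBCs, 2% Hct / 0.1% parasitemia final; RPMI 1640 + 0.5% Albumax; 37 C, 5% CO2, one generation; luminescence read-out, lower signal = inhibition.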
Shiga inhibitor – Shiga toxin inhibition | inhibition, % at 38.7 µM | AID 2315 | Vero cells, Shiga toxin protein synthesis inhibition reporter | actives 9.2% (n = 290,000); in the data active = inhibition mostly above about 28%, no sharp cut-off; inactive = mostly below about 43%
Pf growth 96h – inhibits malaria parasite growth, 96 h. P. falciparum luciferase reporter growth, 96 h. Potency, µM (highest dose often 28.7 µM), usual class: inhibitors. actives 6.9% (n = 320,000). AID 504834
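Parasite growth measured via integrated firefly luciferase reporter in P. falciparum. Infected erythrocytes at 2% hematocrit, 0.05% parasitemia final were treated 96 hours at 37 C under 5% CO2, and luminescence was read.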
Cycloheximide cs – counter-screen hit for Shiga toxin inhibitors, cycloheximide. cell reporter, cycloheximide protein synthesis inhibition counterscreen. max response, %. actives 12% (n = 300,000); in the data active = max response mostly above about 13%, no sharp cut-off; inactive = mostly below about 14%; also: read at 38.3 µM for the half of the compounds with a filed dose
Numbers stand for hits; n = inactive; u = inconclusive; x = no result given; + = active, no number; ! = not active in a repeat; [ ] = dose if it differs, or a comment. Unless noted, calls follow the shape of the dose curve; as a rule, active = well fitted inhibition curve with a large enough effect; inconclusive = small, poorly fitted or top-dose-only effect, or another doubt; inactive = no such curve, though single readings can be large or run the other way.

SMILES	Pf growth 48h	Shiga inhibitor	Pf growth 96h	Cycloheximide cs
Nc1c(C(=O)NCCc2ccccc2)nnn1Cc1ccccc1	n	43	x	30
Cc1ccc(C2=NN(C(=O)CCl)C(c3ccco3)C2)o1 (stereo not drawn)	10µM	n	6.6µM	n
CCN(Cc1nc2cc(Cl)ccc2c(=O)[nH]1)C(=O)C1CC(=O)N(c2cccc3ccccc23)C1 (stereo not drawn)	10µM	x	u	x
COc1cc2nc(N(C)CCCNC(=O)[C@@H]3CCCO3)nc(N)c2cc1OC	n	x	n	x
COc1cc(S(=O)(=O)n2nnc3ccccc32)c(OC)cc1Cl	n	n	9.3µM	n
CCC1C(=O)n2nc(-c3ccccc3)cc2N=C1C (stereo not drawn)	u	+	u	40
CCS(=O)(=O)c1cccc(C(=O)N2CCN(c3nc4c(C)ccc(Cl)c4s3)CC2)c1	x	n	x	n
CC(=O)Nc1nc(COc2ccc3ccccc3c2)cs1	x	97	n	52
Cn1cnnc1SCC(=O)Nc1ccc2nc(SCc3ccccc3Cl)sc2c1	n	+	u	19
Cc1cc(C)c(S(=O)(=O)N2CCN(c3ccccn3)CC2)c(C)c1	n	x	u	x
C(#Cc1ccccc1)C[N+]1(CC#Cc2ccccc2)CCCC1	2.3µM	n	u	n
C=CCNC(=S)N1CCN(c2cc3c(cc2F)c(=O)c(C(=O)O)cn3CC)CC1	u	n	2.3µM	n
COc1ccc(C(C)=O)cc1CSc1nnc(SCc2cc(C(C)=O)ccc2OC)s1	u	n	u	n
COc1cccc(C(=O)Nc2cc(NC(=O)c3cccs3)ccc2C)c1	n	n	u	n
COc1ccc(CN2CCSCC2)c(C)c1C	n	n	8.3µM	n
COc1cccc(/C(O)=C/c2nc3ccc(C(=O)NCCc4cccc(C)c4)cc3[nH]c2=O)c1	8.3µM	n	n	n
Cc1cc(C)cc(-n2ccnc2SCC(=O)Nc2nccs2)c1	n	n	n	n
O=C(CN(c1ccc(Cl)cc1)S(=O)(=O)c1ccc(Cl)c([N+](=O)[O-])c1)NCCc1ccc(F)cc1	u	n	12µM	n
COC(=O)c1cn(NC(=O)Cc2c(F)cccc2Cl)c(=O)c2ccccc12	n	n	n	n
Cn1c2c(c3ccccc31)CCN1CCC[C@]21c1ccccc1	n[0.00184 µM]	n	8.3µM	n
O=C(CCC1CCCN(c2ncccn2)C1)NCc1ccc(F)c(F)c1 (stereo not drawn)	n	n	n	n
O=C(CSc1ccc(Cl)cc1)N/N=C/c1cccnc1	u	n	u	n
O=C(OCc1ccc(Br)cc1)c1cccc(S(=O)(=O)N2CCCC2)c1	u	x	10µM	x
CC(C)(C)C(=O)COC(=O)c1ccc(N)c([N+](=O)[O-])c1	n	83	n	43
O=C(NCCc1ccccn1)c1n[nH]c(=O)c2ccccc12	n	n	13µM	n
SMILES	Pf growth 48h	Shiga inhibitor	Pf growth 96h	Cycloheximide cs
CC(C)NC(=O)Nc1cccc(Cl)c1	n	n	n	n
Cc1ccc(NC(=O)c2cn(-c3cccc(C)n3)cn2)cc1	n	90	n	39
C=CCN(c1ccccc1)S(=O)(=O)c1cccc(C(=O)Nc2ncccc2O)c1	n	x	u	x
Cc1ccc(C(=O)N2CCCC(Nc3ccc(F)c(F)c3)C2)cn1 (stereo not drawn)	n	n	12µM	n
Cn1ccnc1SCC(=O)Nc1ccc(Oc2ccccc2)cc1	n	n	n	24
Cc1ccc(S(=O)(=O)N(Cc2cc3cc4c(cc3[nH]c2=O)OCCO4)CC2CCCO2)cc1 (stereo not drawn)	n	n	n	n
Cc1c(NC(=O)c2ccccc2)c(=O)n(-c2ccccc2)n1C	n	n	10µM	n
CCOC(=O)c1cnn(-c2ccccc2)c1-n1cccc1C(=O)C(=O)Nc1ccc(F)cc1	n	n	n	n
CSc1ncccc1C(=O)OCC(=O)Nc1ccc2c(c1)CCC2	n	x	n	x
CCn1nc(C)c(CNC(=O)c2cc(COc3ccc(F)cc3Cl)on2)c1C	n	n	n	n
Cc1ccc2[nH]c3c(N4CCOCC4)ncnc3c2c1	u	n	u	n
O=C(CSc1ncccn1)N1CCCc2ccccc21	n	n	u	11
COc1ccc(NC(=O)Nc2ccc([N+](=O)[O-])cc2)cn1	u	n	u	n
CCCc1c(C(=O)N2CCN(c3ccccc3OC)CC2)cnn1-c1ccccc1	n	n	n	n
C/C(=N\NC(=O)c1ccccn1)c1ccc(C(=O)O)s1	n	74	n	45
O=C(O)COc1ccccc1/C=N/NC(=O)c1ccc2c(c1)OCCO2	n	n	u	n
Cc1c(O)ccc(/C=N/Nc2nc(-c3cccnc3)nc3ccccc23)c1O	u	49	10µM	59
